Compound activity deposited in PubChem BioAssay by National Center for Advancing Translational Sciences (NCATS).
Shiga toxin inh: Shiga toxin inhibition. Vero cells, Shiga toxin protein synthesis inhibition reporter. inhibition, % at 38.7 µM. 9.2% of 290,000 active; in the data active = inhibition mostly above about 28%, no sharp cut-off; inactive = mostly below about 43%; also: 0% is about no effect
Pf growth 48h: P. falciparum growth inhibition at 48 hours (one generation). 5.9% of 310,000 active. Potency, µM (doses to about 28.7 µM), without a hit: at the top dose activity change, negative = inhibition, hits mostly inhibitors. AID 504832. P. falciparum luciferase growth in erythrocytes, 48 h; also: potency is read from the fitted curve at half-maximal effect; % is scaled to controls: 0 for no effect and ±100 for the full control effect
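Growth was read as firefly luciferase luminescence after a 48 h, 37 C, 5% CO2 exposure of compounds to reporter-bearing P. falciparum cultures (0.1% parasitemia, 2% hematocrit final) in Albumax-supplemented RPMI 1640.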
Cycloheximide cs: affects cycloheximide protein synthesis inhibition readout, counter-screen; cell reporter, cycloheximide protein synthesis inhibition counterscreen; max response, %; 12% of 300,000 active; AID 2314; in the data active = max response mostly above about 13%, no sharp cut-off; inactive = mostly below about 14%; also: read at 38.3 µM for the half of the compounds with a filed dose; 0% is about no effect
Pf growth 96h: P. falciparum growth inhibition at 96 hours; P. falciparum luciferase reporter growth, 96 h; 6.9% of 320,000 active; AID 504834; Potency, µM (series often up to 28.7 µM), for the others: at the highest dose activity change, negative = inhibition, actives largely listed as inhibitors; also: potency is read from the fitted curve at half-maximal effect; % is scaled to controls: 0 for no effect and ±100 for the full control effect
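Infected RBCs, 2% Hct / 0.05% parasitemia final; luciferase-reporter P. falciparum; cpd 96 h, 37 C, 5% CO2; luciferase detection reagent; luminescence.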
* = called active by the depositor; ? = inconclusive; . = not tested or not shown; [ ] = another dose, or the depositor's remark. Hits are enriched below; roughly 21% of the tested compounds scored in any of these assays. Unless noted, calls follow the shape of the dose curve; as a rule, active = well fitted inhibition curve with a large enough effect; inconclusive = small, poorly fitted or top-dose-only effect, or another doubt; inactive = no such curve, though single readings can be large or run the other way.

SMILES | Shiga toxin inh | Pf growth 48h | Cycloheximide cs | Pf growth 96h
O=C1c2oc3ccc(Cl)cc3c(=O)c2C(c2ccco2)N1CCN1CCOCC1 (stereo not drawn) | 18 | 8.3µM* | -3 | ?
O=C(/C=C/c1ccc(Br)o1)NC(c1ccccc1)c1ccccc1 | -8 | 12µM* | -1 | ?
Cc1ccc(NC(=O)c2ccc(=O)n(CC(=O)Nc3ccccc3)n2)cc1 | -3 | 3% | -1 | -4%
N#C/C(=N\Nc1ccccc1)C(=N)N1CCCCC1 | 61* | . | 28* | 158%
C[C@H]1CN=C(Nc2ccccc2)N1CCCC1CCCCC1 | -5 | -4% | -2 | ?
C#CCOCCOCCOCCNc1nc(N2CCN(C(=O)[C@H]([C@@H](C)CC)n3cc(CCCN=C(N)N)nn3)CC2)nc(N2CCN(C(=O)[C@H](Cc3ccc(O)cc3)n3cc(CCO)nn3)CC2)n1 | -10 | -5% | -3 | ?
CC(C)(C)C(=O)/C(=C/c1cccc([N+](=O)[O-])c1)n1cncn1 | -22 | ? | -9 | 7.4µM*
CC(C)C(=O)Nc1ccc(C(=O)c2ccccc2)cc1 | 57* | 201% | 50* | 191%
CCN(CC)S(=O)(=O)c1ccc(-c2nnc(SCC(=O)Nc3cc(OC)cc(OC)c3)o2)cc1 | -18 | 13µM* | -2 | .
CCCCCC1(C)NC(=S)N(c2ccccc2)N1 (stereo not drawn) | 39 | 34% | 20* | -43%[5.75 µM]
COC(=O)C1=C(C)N(c2cccc(OC)c2)C(=O)/C1=C\c1ccco1 | 36 | ? | 17* | ?
CCN1C(=NCc2ccco2)N[C@@H](c2cccc(C(F)(F)F)c2)C(C(=O)OC)=C1C | -3 | ? | -1 | 45%
C/C(=N\NC(=O)c1csc(C)c1C)c1ccc(Cl)s1 | 72* | 69% | 33* | .
CN(C)/C=C(\C(=O)c1ccc(F)cc1F)c1nnnn1-c1ccccc1 | -4 | -6% | -4 | -8%
CN(C)c1cc(O)c(C(=S)Nc2ccccc2)c(N(C)C)c1 | 41* | ? | 22* | 2%
O=C(CCN1C(=O)/C(=C/C=C/c2ccccc2)SC1=S)Nc1cccnc1 | 86* | 48% | 47* | 8%
COc1cc(O)cc(O)c1C(=O)/C=C/c1ccccc1 | 8 | ? | 8.9* | 45%
Cc1ccc(OCCNS(=O)(=O)c2ccc(Cl)cc2)cc1 | . | -9% | . | 17%
Cc1ccc(NC(=O)CCN2C(=O)c3ccccc3Sc3ncccc32)cc1 | 6 | -24% | 11 | ?
COCCNc1oc(-c2ccc(C)cc2)nc1C#N | 66 | 114% | 23* | ?
Cc1ccc[n+](CC(=O)c2ccccc2)c1 | 15 | 18% | 4 | -10%
COc1cc(Nc2cc(C)nc3ncnn23)cc(OC)c1 | 9 | 8.3µM* | -2 | 10%
CC(=O)N1CCN(c2ccc(Oc3ncnc4sccc34)cc2)CC1 | -21 | . | -4 | ?
COc1ccc(-c2nsc3c(N4CCN(S(=O)(=O)c5ccccc5)CC4)ncnc23)cc1 | 2 | 35% | -3 | -19%
O=C(N/N=C/c1sc(=O)n(-c2ccccc2)c1Cl)c1ccncc1 | 67* | ? | 20* | ?
SMILES | Shiga toxin inh | Pf growth 48h | Cycloheximide cs | Pf growth 96h
Cc1c(S(=O)(=O)Nc2ccc3c(c2)OCCO3)cnn1C | 16 | 14% | -2 | ?
O=[N+]([O-])c1ccccc1CSc1nnc2ccccn12 | 53* | 111% | 40* | 63%
CC(C)(C)NC(=O)c1nc2ccccc2s1 | 47* | -11% | 21* | 14%
Nc1nc2ccccc2n1CCOc1ccc(F)cc1 | -8 | 8.3µM* | -1 | 15µM*
Fc1ccc(NCc2nnc(SCc3ccccc3)o2)cc1 | 15 | 13% | 12 | ?
CCCCc1nc(N2CCN(C(=O)c3ccco3)CC2)c(C#N)c2c1CCCC2 | 63* | 9.3µM* | 21* | ?
CN(C)CCN(Cc1ccccc1)c1ccnc(N(C)C)c1C#N | 38 | -28% | -1 | .
COc1ccc(CN(C)C(=O)C2CC(=O)N(c3ccc4c(c3)OCCO4)C2)c(OC)c1 (stereo not drawn) | . | ? | . | 6.6µM*
COc1cccc(/C=N/NC(=O)CNC(=O)CCc2ccccc2)c1O | 66* | ? | 30* | 153%
CCN(Cc1ccccc1)C(=O)c1oc2ccc(S(=O)(=O)N3CCOCC3)cc2c1C | -4 | ? | 0 | 19%
CCc1noc(C)c1C(=O)OCC(=O)N(C)c1c(N)n(Cc2ccccc2)c(=O)[nH]c1=O | . | 0% | . | 1%
CCOc1ccccc1N1CCN(C(=S)NC(=O)C23CC4CC(CC(C4)C2)C3)CC1 | -13 | 8.3µM* | -2 | ?
Cc1ccc(NC2CCCN(C(=O)c3cccc(-c4ncc[nH]4)c3)C2)cc1C (stereo not drawn) | -4 | ? | -1 | 10µM*
O=C(C1CCCCC1)N1CCc2ccccc21 | 43 | 1% | 6 | -36%
COc1ccccc1NNC(=O)c1cc(C(C)(C)C)nn1Cc1ccccc1 | 61* | ? | 30* | ?
COc1cccc(/C=N/NC(=S)Nc2cccnc2)c1 | 49 | 34% | 12 | -23%
O=C(COC(=O)c1cccc(S(=O)(=O)N2CCOCC2)c1)NCCc1ccccc1 | 23 | 7% | -2 | 2%
CC(=O)c1nn(-c2ccc(C(F)(F)F)cc2)c(=O)[nH]c1=O | -3 | -3% | -2 | 2%
O=C(/C=C/c1ccc(Br)cc1)NC(=S)NNC(=O)c1ccco1 | 17 | 103% | 7 | ?
COC(=O)c1ccc(NS(=O)(=O)NC(=O)c2cn(C)c3ccccc23)cc1 | 10 | 25% | 6 | 19%
Cc1cccc(NC(=S)NC(C)CCc2ccccc2)c1 (stereo not drawn) | 0 | ? | -2 | ?
COc1ccc(CN2C3CCCC2CC(NC(=O)Nc2ccccc2)C3)cc1 (stereo not drawn) | -3 | 10µM* | 0 | ?
COc1ccc(CNC(=O)CCCSc2ccccc2)cc1 | -5 | 33% | -4 | 22%
O=C(O)C1C2C=CC(C2)C1C(=O)NCCc1ccccc1 (stereo not drawn) | 30* | 38% | 12 | 77%
CCc1nc2ccc(C(=O)NCCCN3CCN(c4ccc(F)cc4)CC3)cc2nc1CC | 4 | ? | 2 | 34%
SMILES | Shiga toxin inh | Pf growth 48h | Cycloheximide cs | Pf growth 96h
CC(=O)c1ccc(NC(=S)N(C)C2CCN(C)CC2)cc1 | -3 | 6% | -1 | 2.1µM*
N#CCc1nc2ccc(S(=O)(=O)N3CCOCC3)cc2s1 | -2 | 15µM* | 1 | 13µM*
CC(C)CN1CCC(=O)N([C@H](CSc2ccc(Br)cc2)Cc2ccccc2)CC1 | -5 | ? | -2 | ?
CCN(CC)c1ccc(S(=O)(=O)N2CCOCC2)cc1NC(=O)CNCc1ccccc1 | -6 | ? | 0 | ?
Cc1ccc(OCc2cc(C(=O)NC(C)Cc3cccc(C)n3)no2)cn1 (stereo not drawn) | 24 | -2% | -2 | 43%
CCOC(=O)[C@@H]1[C@H]2COc3ccccc3[C@H]2N2C(=O)N(c3ccc(Cl)cc3)C(=O)[C@]12C | -3 | 13µM* | 1 | 8.3µM*
